A short description of experiment [1]: Quantitative High-Throughput drug screen in 47 multiple myeloma cell lines against the NCATS MIPE library collection: FR4_PLB cell viability assay (AID 1918924; further: nearly all actives have a fitted effect of over 35% in size; further: potency means the concentration at half of the fitted maximal effect). The method in brief: (§1)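 Primary qHTS used for cherry-picking: cells at 500/well, library compounds for 48 h (37C, 5% CO2), luminescent ATP assay.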
Experiment [2] is described as follows: Quantitative High-Throughput drug screen in 47 multiple myeloma cell lines against the NCATS MIPE library collection: Delta47_JCRB cell viability assay (AID 1918925; further: nearly all actives have a fitted effect of over 45% in size; further: potency means the concentration at half of the fitted maximal effect). In a few lines: (§2)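 qHTS of the MIPE 4.0 collection: 500 myeloma cells/well, 48 h drug exposure at 37C in 5% CO2, then CellTiter-Glo for 5 min at room temperature before luminescence reading.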

The nature of experiment [3]: Quantitative High-Throughput drug screen in 47 multiple myeloma cell lines against the NCATS MIPE library collection: EJM_DSMZ cell viability assay (AID 1918926; further: nearly all actives have a fitted effect of over 30% in size; further: potency means the concentration at half of the fitted maximal effect). The method in brief: as §2
Experiment [4] is described as follows: Quantitative High-Throughput drug screen in 47 multiple myeloma cell lines against the NCATS MIPE library collection: AMO1_DSMZ cell viability assay (AID 1918927; further: nearly all actives have a fitted effect of over 30% in size; further: potency means the concentration at half of the fitted maximal effect). In a few lines: as §2
Experiment [5] in a line: Quantitative High-Throughput drug screen in 47 multiple myeloma cell lines against the NCATS MIPE library collection: ARP1_JJKsccF8 cell viability assay (AID 1918928; further: nearly all actives have a fitted effect of over 40% in size; further: potency means the concentration at half of the fitted maximal effect). The method in brief: (§3)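 Myeloma cells, 500 per well, were exposed to MIPE 4.0 drugs by pin transfer for 48 h at 37 °C, 5% CO2. Viability was read as ATP luminescence with CellTiter-Glo, normalised to DMSO-only (100%) and medium-only (0%) wells.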

A short description of experiment [6]: Quantitative High-Throughput drug screen in 47 multiple myeloma cell lines against the NCATS MIPE library collection: Karpas620_DSMZ cell viability assay (AID 1918959). Further: nearly all actives have a fitted effect of over 30% in size. Further: potency means the concentration at half of the fitted maximal effect. In a few lines: as §1
The nature of experiment [7]: Quantitative High-Throughput drug screen in 47 multiple myeloma cell lines against the NCATS MIPE library collection: KMM1_JCRB cell viability assay (AID 1918960). Further: nearly all actives have a fitted effect of over 30% in size. Further: potency means the concentration at half of the fitted maximal effect. In a few lines: as §3
Experiment [8] is described as follows: Quantitative High-Throughput drug screen in 47 multiple myeloma cell lines against the NCATS MIPE library collection: KHM11_PLB cell viability assay (AID 1918962). Further: nearly all actives have a fitted effect of over 35% in size. Further: potency means the concentration at half of the fitted maximal effect. The method in brief: as §1
Experiment [9] is described as follows: Quantitative High-Throughput drug screen in 47 multiple myeloma cell lines against the NCATS MIPE library collection: JIM3_ECACC cell viability assay (AID 1918963; further: nearly all actives have a fitted effect of over 35% in size; further: potency means the concentration at half of the fitted maximal effect). The method in brief: as §1
The nature of experiment [10]: Quantitative High-Throughput drug screen in 47 multiple myeloma cell lines against the NCATS MIPE library collection: INA6_PLB cell viability assay (AID 1918965; further: nearly all actives have a fitted effect of over 55% in size; further: potency means the concentration at half of the fitted maximal effect). In a few lines:
(§4)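 We plated 500 myeloma cells per well, pinned in MIPE 4.0 compounds, and incubated for 48 hours at 37C. ATP was then quantified with CellTiter-Glo, with DMSO and media-only wells defining 100% and 0%.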

The target in experiment [11] is Glutathione peroxidase 1 (Homo sapiens) (UniProt P07203). Nature of the experiment: Primary qHTS Assay for Inhibitors of Recombinant Selenoprotein Glutathione Peroxidase 1 (GPX1) (AID 1845191). Further: nearly all actives have a fitted effect of over 65% in size. The method in brief: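 10 nM GPX1 + cpd, 30 min RT; start w/ 1 mM GSH, 0.5 mM cumene hydroperoxide, 0.5 mM NADPH, 100 nM GR, 0.01% BSA; buffer 50 mM Tris-HCl pH 7.5, 2 mM EDTA, 150 mM NaCl; Fl 340/450, 0 & 15 min.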
Glutathione peroxidase 1 (Homo sapiens), sequence (P07203 whole entry, looked up): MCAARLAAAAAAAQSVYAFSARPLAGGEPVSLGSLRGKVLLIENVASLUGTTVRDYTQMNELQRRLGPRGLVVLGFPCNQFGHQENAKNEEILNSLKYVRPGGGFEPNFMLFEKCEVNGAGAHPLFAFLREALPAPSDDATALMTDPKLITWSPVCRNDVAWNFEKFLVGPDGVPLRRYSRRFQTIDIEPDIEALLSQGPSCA
(In general: In qHTS, concentration-response curves come from the screen itself.)

The target in experiment [12] is Luciferin 4-monooxygenase (Photinus pyralis) (UniProt P08659). The experiment can be described thus: Primary firefly luciferase (FLuc) qHTS assay for identification of artifact compounds. (AID 1845220). Further: nearly all actives have a fitted effect of over 60% in size. Conditions: outcome: dose series up to 54.1 µM unless noted. The method in brief: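 FLuc 10 nM; luciferin 10 uM; ATP 10 uM; Tris-acetate pH 7.6, Mg-acetate 10 mM; 15 min RT preincubation; 5 min reaction; luminescence.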

For experiment [13], the system named is Nanoluciferase (engineered Oplophorus gracilirostris luciferase). The experiment can be described thus: Primary Nanoluciferase (NLuc) qHTS assay for identification of artifact compounds. (AID 1845222).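 Further: NLuc secreted into diluted conditioned medium of S16 cells.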 In a few lines: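 NLuc from S16 cell medium (1:55) plus test compounds, 15 min, room temperature. Luminescence after Nano-Glo (1:100) addition, 5 min.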
Experiment [14] can be described thus: Primary redox qHTS assay for identification of artifact compounds. (AID 1845223). The method in brief: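 Amplex Red (25 uM) and HRP (250 mU/mL) in HBSS, with compounds for 15 min, then 250 uM DTT for 30 min, room temperature, dark. Fluorescence 525/598 nm read; normalized to DMSO and 10 uM DA3003; Hill fit.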
Experiment [15] is described as follows: Quantitative High-Throughput drug screen in 47 multiple myeloma cell lines against the NCATS MIPE library collection: JIM1_ECACC cell viability assay (AID 1918964; further: potency means the concentration at half of the fitted maximal effect). In a few lines: as §2
Experiment [16] in a line: Primary fluorescence-based thiol-reactive (MSTI) qHTS assay for identification of artifact compounds. (AID 1845221). Further: nearly all actives have a fitted effect of over 65% in size. Further: potency means the concentration at half of the fitted maximal effect. The method in brief: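 Thiol-reactive compounds detected by quenching of 4 uM MSTI fluorescence (525/598 nm) after 1 h room-temperature dark incubation in PBS pH 7.4, 2% DMSO. qHTS titration; percent inhibition Hill-fitted against Acetyl-MSTI/MSTI controls.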

A short description of experiment [17]: Quantitative High-Throughput drug screen in 47 multiple myeloma cell lines against the NCATS MIPE library collection: Karpas417_ECACC cell viability assay (AID 1918961). Further: potency means the concentration at half of the fitted maximal effect. As to conditions: Karpas417 myeloma viability, CellTiter-Glo ATP luminescence, 48 h; viability (% of DMSO): at 45.8 µM (top of the series). The method in brief:
as §4
Background: In ATP-based viability assays light output follows the ATP content of the culture.

Experiment [18] in a line: Quantitative High-Throughput drug screen in 47 multiple myeloma cell lines against the NCATS MIPE library collection: ARD_JJKsccE7 cell viability assay (AID 1918929; further: potency means the concentration at half of the fitted maximal effect). In a few lines:
as §2

Inconclusive results are not listed. Calls of active or inactive are those of the source. The call rests on the fitted dose curve; in most records, active means well fitted curve in the direction sought with a large enough effect; inconclusive means small, poorly fitted or top-dose-only effect, or another doubt; inactive means no such curve, though single readings can be large; an effect the other way counts as inactive or inconclusive.

`CN1[C@H]2CC(O)C[C@H]1[C@H]1O[C@H]12` (stereo not given in full): the Potency was 26.4 µM (active) in experiment [1]; 9.35 µM (active) in experiment [2]; 20.9 µM (active) in [3]; 20.9 µM (active) in [5]; 14.8 µM (active) in experiment [8]; 9.35 µM (active) in experiment [9]. In experiment [10], the Potency was 8.33 µM (active). For the same compound, the Potency entry in [4], in experiment [6] and in experiment [7] was “inactive” each time.

Consider `COc1ccc(N(C(=O)Oc2c(C)cccc2C)c2ccnc(Nc3ccc(N4CCN(C)CC4)cc3)n2)c(OC)c1`, for which the Potency result in [11] was “inactive”. Also, the outcome in [12], in experiment [13] and in [14] was inactive. For the same compound, the Potency in [1] is 2.64 µM (active); in experiment [2], 4.18 µM (active); in experiment [3], 0.743 µM (active); in [4] it was 1.48 µM (active); in [6] it was 2.64 µM (active); in experiment [7], 2.96 µM (active). For the same compound, the Potency in experiment [15] was 2.64 µM (active); in experiment [10] it was 1.48 µM (active).

In the case of `CC(=Cc1csc(C)n1)[C@@H]1C[C@H]2O[C@]2(C)CCC[C@H](C)[C@@H](O)[C@@H](C)C(=O)C(C)(C)[C@@H](O)CC(=O)O1`, the Potency entry in experiment [1], in experiment [2], in [3], in experiment [5], in experiment [8] and in experiment [9] was “inactive” in each case. The Potency entry in experiment [10] was “inactive”. In addition, the Potency in experiment [4] and in experiment [7] was 0.001 µM (active) each time.

For the compound `CC(C)(C)c1cc(C=C(C#N)C#N)cc(Br)c1O`, the Potency entry in [11] is “inactive”. The Potency is 26.4 µM (active) in [1]; 16.6 µM (active) in [2]; 23.5 µM (active) in [3]; 26.4 µM (active) in experiment [4]; 26.4 µM (active) in experiment [5]; 18.7 µM (active) in [7]. Further, the values for the Potency in experiment [8], in experiment [9] and in experiment [10] were 14.8 µM (active), 16.6 µM (active) and 4.18 µM (active), respectively.

In the case of `CCOC(=O)Nc1ccc(NCc2ccc(F)cc2)cc1N`, the outcome in experiment [12], in experiment [13] and in experiment [14] was inactive. In addition, the values for the Potency in experiment [16], in experiment [2] and in experiment [7] were 1.19 µM (active), 7.43 µM (active) and 6.62 µM (active), respectively. In addition, the Potency result in [1], in [3], in experiment [4], in experiment [5], in experiment [17] and in experiment [9] was “inactive” throughout.

With `C[C@](O)(COc1ccc(C#N)cc1)C(=O)Nc1ccc(C#N)c(C(F)(F)F)c1`, the Potency result in [11], in [1] and in experiment [5] was “inactive” in each case. Moreover, the Potency in experiment [17] is 23.5 µM (active).

Take `CCCC[N+]1(C)[C@H]2CC(OC(=O)[C@H](CO)c3ccccc3)C[C@H]1[C@H]1O[C@H]12` (stereo not given in full): the Potency result in experiment [11], in experiment [1], in [2], in experiment [18], in experiment [6] and in [7] was “inactive” throughout. The Potency entry in experiment [8], in [9] and in experiment [15] was “inactive” each time. In addition, the Potency in experiment [10] was 2.35 µM (active).

As for `O=C(N[C@@H](COc1ccc2[nH]c(=O)[nH]c2c1)c1ccccc1)c1cccn(Cc2ccc(F)c(F)c2)c1=O`, the Potency result in experiment [11] and in experiment [16] was “inactive” throughout. For the same compound, the compound was called inactive in [12], in experiment [13] and in [14]. In addition, the values for the Potency in experiment [2], in experiment [4] and in experiment [7] were 20.9 µM (active), 18.7 µM (active) and 18.7 µM (active), respectively.

With `CC(C)(O)C=CC(=O)[C@](C)(O)[C@H]1[C@H](O)C[C@]2(C)[C@@H]3CC=C4[C@@H](C=C(O)C(=O)C4(C)C)[C@]3(C)C(=O)C[C@@]12C`, the Potency was 0.0469 µM (active) in [1]; 0.0166 µM (active) in experiment [2]; 0.0083 µM (active) in experiment [3]; 0.0418 µM (active) in experiment [4]; 0.0662 µM (active) in experiment [5]; 0.296 µM (active) in experiment [18]. Moreover, the Potency was 0.418 µM (active) in experiment [6]; 0.059 µM (active) in [7]; 0.0083 µM (active) in [17]; 0.0418 µM (active) in experiment [8]; 0.105 µM (active) in experiment [9]; 0.0148 µM (active) in experiment [15]. Moreover, the Potency in [10] is 0.0148 µM (active).

`COC1=CC(C)=C[C@@H](C)[C@@H](O)[C@@H](C)CC(C)=CC=C[C@H](OC)[C@H]([C@@H](C)[C@@H](O)[C@H](C)[C@@]2(O)C[C@@H](O)[C@H](C)[C@@H](C(C)C)O2)OC1=O`: the Potency in [1] was 0.0042 µM (active); in experiment [2], 0.0187 µM (active); in experiment [3], 18.7 µM (active); in [4], 0.001 µM (active); in experiment [6], 14.8 µM (active); in experiment [7], 0.0093 µM (active). In addition, the Potency in [8] was 0.001 µM (active); in experiment [9] it was 0.0053 µM (active); in experiment [15], 0.001 µM (active).

In the case of `CC(=O)OCC1=C(C(=O)O)N2C(=O)[C@@H](N)[C@@H]2SC1`, the Potency result in experiment [1], in experiment [2], in experiment [3], in experiment [5], in experiment [8] and in [9] was “inactive” each time. Besides, the Potency was 23.5 µM (active) in experiment [4] and 10.5 µM (active) in [6].

Values taken from PubChem BioAssay (NCATS).
